Cell viability activity data for 39 compounds are collected here from the supplement of paper PMC9177965.

Assay [1] deals with HT29 RNF43 G659fs (RNF43 659mut, CRISPR-edited). The experiment in a line: cell viability activity relative to DMSO (negative = inhibition); higher = more viable cells (less growth inhibition). Particulars: 5 µM; 96 h. Here is the method:
(§1)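 Broad Repurposing Library primary screen at a single dose of 5 uM. HT29 sg-Ctrl and HT29 RNF43 G659fs CRISPR-edited isogenic cells were seeded at 2500 cells/well in 384-well plates in duplicate and treated for 96 h. Viability was read by CellTiter-Glo and reported as % activity relative to DMSO, with MG132 as the positive control (negative = growth inhibition).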

Assay [2] has as its system HT29 sg-Ctrl (RNF43 wildtype). The assay is described as above. Particulars: 5 µM; 96 h. Here is the method:
as §1

Structures are written as SMILES.

`c1cncc(CN2CCC(n3ncc4c(N5CCOCC5)nc(-c5ccc6[nH]ccc6c5)nc43)CC2)c1`: the cell viability activity in assay [1] is -74.3%; in assay [2] it was -75.2%.

As for `Cc1cc(C(=O)NOCCO)c(Nc2ccc(I)cc2F)n(C)c1=O`, the cell viability activity in assay [1] was -83.4%; in assay [2], -88.5%. As for `Nc1ncnc2c1c(-c1cccc(OCc3ccccc3)c1)cn2C1CC(CN2CCC2)C1` (stereo not given), the cell viability activity in assay [1] is -55.1%; in assay [2], -61.2%.

Turning to `Cc1ccc(C(=O)N(CCCN)[C@@H](c2nc3cc(Cl)ccc3c(=O)n2Cc2ccccc2)C(C)C)cc1`, the cell viability activity was -65.1% in assay [1] and -66.5% in assay [2]. Take `CC(=O)c1ccc2c(c1)[C@@H]1C=CC[C@@H]1[C@H](c1cc3c(cc1Br)OCO3)N2`: the cell viability activity in assay [1] was -69.9%; in assay [2], -56.9%.

Take `COc1cc(OC)cc(N(CCNC(C)C)c2ccc3ncc(-c4cnn(C)c4)nc3c2)c1`: the cell viability activity in assay [1] was -70.3%; in assay [2] it was -64.7%. For `Cn1cnc2c(F)c(Nc3ccc(Br)cc3Cl)c(C(=O)NOCCO)cc21`, the cell viability activity was -71.6% in assay [1] and -70.6% in assay [2].

Take `C[C@@H]1COCCN1c1cc(=O)n2c(n1)N(Cc1cncc(Cl)c1)[C@H](C(F)(F)F)CC2`: the cell viability activity in assay [1] is -57.9%; in assay [2] it was 1.22%. As to `Cc1ccc([N+](=O)[O-])cc1S(=O)(=O)N(C)/N=C/c1cnc2ccc(Br)cn12`, the cell viability activity was -88.7% in assay [1] and -94.4% in assay [2].

Regarding `C[C@H](Nc1ncnc2nc[nH]c12)c1cc2cccc(Cl)c2c(=O)n1-c1ccccc1`, the cell viability activity in assay [1] was -24.4%; in assay [2], -24.3%.

Consider `Nc1ncn([C@@H]2O[C@H](CO)[C@@H](O)[C@H]2O)c(=O)n1`, for which the cell viability activity is -24.4% in assay [1] and -7.11% in assay [2].

`NC(=O)N1CCC(CC(=O)N2CCC([C@H]3c4ncc(Br)cc4CCc4cc(Cl)cc(Br)c43)CC2)CC1`: the cell viability activity in assay [1] is -51%; in assay [2], -56.6%. On to `OC[C@H]1O[C@@H](Oc2cc(O)cc(/C=C/c3ccc(O)cc3)c2)[C@H](O)[C@@H](O)[C@@H]1O`, for which the cell viability activity in assay [1] was -34.4%; in assay [2], -36%.

On to `CC(C)N1CCN(c2ccc(OC[C@@H]3CO[C@@](Cn4cncn4)(c4ccc(Cl)cc4Cl)O3)cc2)CC1`, for which the cell viability activity is -68% in assay [1] and -76% in assay [2]. Turning to `C=CC(=O)Nc1cc2c(Nc3ccc(F)c(Cl)c3)ncnc2cc1C#CC(C)(C)N1CCN(C)CC1`, the cell viability activity was -94.8% in assay [1] and -86.1% in assay [2]. With `C[n+]1cc2c3c(ccc2c2ccc4cc5c(cc4c21)OCO5)OCO3`, the cell viability activity was -97.3% in assay [1] and -96.2% in assay [2]. For `CC(=O)c1cnc2ccc(-c3cc(Cl)c(O)c(Cl)c3)nc2c1N[C@H]1CC[C@H](CN(C)C)CC1`, in that order: -89.2% and -91.1%. On to `C=CC(=O)Nc1cc(Nc2nccc(-c3cn(C)c4ccccc34)n2)c(OC)cc1N(C)CCN(C)C`, for which the cell viability activity in assay [1] was -82.3%; in assay [2], -50.6%. For `CS(=O)(=O)N1CCc2c(-c3cnc(N)nc3)nc(N3CCOCC3)nc21`, in that order: -53.1% and -25.2%. In the case of `CC[C@@H](C(=O)[C@@H](C)[C@@H](O)[C@H](C)CCc1ccc(C)c(O)c1C(=O)O)[C@H]1O[C@](CC)([C@H]2CC[C@](O)(CC)[C@H](C)O2)C[C@@H]1C`, the cell viability activity in assay [1] is -65.8%; in assay [2], -42.9%. As for `COc1cc(-c2ncn(/C=C/C(=O)OC(C)C)n2)cc(C(F)(F)F)c1`, the cell viability activity in assay [1] is -69.7%; in assay [2] it was -76.9%.

Consider `CC(C)(C)c1cc(/C=C(\C#N)C(N)=S)cc(C(C)(C)C)c1O`, for which the cell viability activity in assay [1] is -85.1%; in assay [2], -77%. Regarding `CN1C/C=C/CCOc2cccc(c2)-c2ccnc(n2)Nc2cccc(c2)C1`, the figures for the cell viability activity in assay [1] and in assay [2] were -92.8% and -89.6%, respectively. For `COc1cc2ncnc(Sc3nnc(C)s3)c2cc1OC`, in that order: -29.5% and 14.6%. For `CN(C)C(=O)c1cc2cnc(Nc3ccc(N4CCNCC4)cn3)nc2n1C1CCCC1`, in that order: -26% and -39.7%.

With `C[C@@H](CN1CC(=O)NC(=O)C1)N1CC(=O)NC(=O)C1`, the cell viability activity was -48.1% in assay [1] and -44.6% in assay [2]. Regarding `COc1ccc(/C=C\c2cc(OC)c(OC)c(OC)c2)cc1O`, the values for the cell viability activity in assay [1] and in assay [2] were -64.6% and -58.3%, respectively. Regarding `Cc1ncc(-c2ccnc(Nc3ccc(S(C)(=O)=O)cc3)n2)n1C(C)C`, the cell viability activity is -91.5% in assay [1] and -87.7% in assay [2].

As to `CCc1nc(C(N)=O)c(Nc2ccc(N3CCC(N4CCN(C)CC4)CC3)c(OC)c2)nc1NC1CCOCC1`, in assay [2], the cell viability activity was -61.8%. For `CN(C)CCOc1ccc(-c2nc(-c3ccncc3)c(-c3ccc4c(c3)CC/C4=N\O)[nH]2)cc1`, the results for the cell viability activity in assay [1] and in assay [2] were -44.3% and -45.8%, respectively. `c1ccc2c(-c3cnn4cc(-c5ccc(N6CCNCC6)cc5)cnc34)ccnc2c1`: the cell viability activity in assay [1] is -95.2%; in assay [2], -95.7%. As to `CC[C@H](C)[C@@H]([C@@H](CC(=O)N1CCC[C@H]1[C@H](OC)[C@@H](C)C(=O)N[C@@H](Cc1ccccc1)c1nccs1)OC)N(C)C(=O)[C@@H](NC(=O)[C@H](C(C)C)N(C)C)C(C)C`, the cell viability activity is -55.7% in assay [1] and -43% in assay [2]. `CN(C)C/C=C/C(=O)Nc1cc2c(Nc3ccc(F)c(Cl)c3)ncnc2cc1O[C@H]1CCOC1`: the cell viability activity is -26.4% in assay [1] and -19.3% in assay [2]. Regarding `CN1CC[C@@H](c2c(O)cc(O)c3c(=O)cc(-c4ccccc4Cl)oc23)[C@@H]1CO`, the cell viability activity is -90.1% in assay [1] and -82.7% in assay [2]. For `CCN(CC)CCN(Cc1ccc(-c2ccc(C(F)(F)F)cc2)cc1)C(=O)Cn1c(SCc2ccc(F)cc2)nc(=O)c2c1CCC2`, in that order: -96.2% and -96.7%.

Regarding `COc1cccc(-c2cc(F)ccc2[C@H]2Cc3nc(N)nc(C)c3C(=O)N2)n1`, the cell viability activity in assay [2] is -81.1%. Consider `C[C@H](Nc1cc(-c2cnn(C)c2)cc(Nc2cnccn2)n1)c1ccc(F)cc1`, for which the cell viability activity in assay [1] is -46.9%; in assay [2] it was -43%. Turning to `O=C(c1ccc(F)c(F)c1Nc1ccc(I)cc1F)N1CC(O)([C@@H]2CCCCN2)C1`, in assay [2], the cell viability activity is -88.9%.

As to `CNC(=O)c1ccccc1Nc1cc(Nc2ccc(N3CCOCC3)cc2OC)ncc1C(F)(F)F`, the cell viability activity is -64.6% in assay [1] and -60% in assay [2].
